Experimental data from PubChem BioAssay AID504604 (National Center for Advancing Translational Sciences (NCATS), 2011).
Several values for one entry are separate records, joined by “and”; a condition that tells them apart may be missing. Equal entries are not always repeated. Activity calls are given as the source filed them. Calls come from the whole dose curve; as a rule, active = well fitted inhibition curve with a large enough effect; inconclusive = small, poorly fitted or top-dose-only effect; inactive = flat fitted curve, though single readings scatter.

test: Quantitative high throughput screen to test activity of anti-malarial compounds in the Dd2 strain of Plasmodium Falciparum; details: P. falciparum Dd2 in RBCs, SYBR Green growth, 72 h
Excerpt: NIH Molecular Libraries Probe Production Network [MLPCN] NIH Chemical Genomics Center [NCGC] MLPCN Grant: R21 NS059500 Assay Provider: David Fidock and Eric Ekland, Columbia University The goal of this screen is to measure the ability of a set of anti-malarial compounds to inhibit the Dd2 strain of P. falciparum. These compounds have been screened in a delayed death phenotype assay and have been identified as inhibitors of the delated death phenotype, by inhibiting the development of the apicoplast in the malarial parasite Plasmodium falciparum (described below) The biochemical processes that make this organelle essential for erythrocytic stage parasites are not well understood. However, antibiotics, such as azithromycin and tetracycline, which target the apicoplast translational machinery, have a potent antimalarial effect. […] We have developed a cell-based assay that measures parasite growth based on the expression of an integrated copy of a firefly luciferase reporter. To detect small molecules that cause this 'delayed death' phenotype, erythrocytes infected with the luciferase-expressing parasites were incubated with compounds for either one or two generations, corresponding to 48 and 96 hours, respectively. Compounds that inhibit parasite growth in the second generation, but not the first, should be enriched in antimalarials that target the apicoplast. Growth inhibition is detected by a decrease in luciferase activity
3 ul culture medium was dispensed into black clear-bottom plates (aurora) with multidrop Combi followed by a pin-transfer of […] compounds and positive control into assay plates. (Controls: 1 mM Artemisinin 1:2 dilution in duplicate Multi-Drop dispense of P. falciparum infected RBCs (0.3% parasitemia, 2.5% hematocrit final concentration) followed by 72 hr incubation (37C, 5% CO2). Multi-drop dispense 2 ul 10 X SYBR Green lysis buffer ([…] Tris-HCl, 10 mM EDTA, 0.16% saponin (w/v), 1.6% Triton-X (v/v), 10 x SYBR Green I supplied as 10,000 x final concentration by Invitrogen) into assay plates. Incubated at Room temperature, overnight in the dark and then read using Envision (Perkin Elmer) with fluorescence intensity at 485 nm excitation and 535 nm emission wavelengths.

Potency, active:
C=CCOC(=O)N(C)C[C@H]1OCCCC[C@H](C)Oc2ccc(NC(=O)Nc3ccccc3)cc2C(=O)N([C@@H](C)CO[Si](C)(C)C(C)(C)C)C[C@H]1C 565 nM
C[C@@H]1CN([C@@H](C)CO)C(=O)c2cc(Nc3nc4ccccc4o3)ccc2O[C@@H](C)CCCCO[C@H]1CN(C)S(=O)(=O)c1ccc(F)cc1 2000 nM
C[C@@H]1CN([C@@H](C)CO)C(=O)c2cc(NC(=O)Nc3ccccc3)ccc2O[C@@H](C)CCCCO[C@H]1CN(C)C(=O)OC(C)(C)C 2250 nM
C[C@@H]1CN([C@@H](C)CO)C(=O)c2cc(NC(=O)Nc3ccccc3)ccc2O[C@@H](C)CCCCO[C@H]1CN(C)S(=O)(=O)c1ccccc1F 2000 nM
C[C@@H]1CN(C)C(=O)c2cc(NC(=O)Nc3ccccc3)ccc2O[C@@H](C)CCCCO[C@@H]1CN(C)S(=O)(=O)c1ccc(F)cc1 3570 nM
C[C@@H]1CCCCO[C@H](CN(C)C(=O)Nc2ccc(F)cc2)[C@H](C)CN([C@@H](C)CO)C(=O)c2cc(NS(=O)(=O)c3ccccc3)ccc2O1 504 nM
COCOC[C@H](C)N1C[C@@H](C)[C@H](CN(C)S(=O)(=O)c2ccc(F)cc2)OCCCC[C@H](C)Oc2ccc(NC(=O)Nc3ccccc3)cc2C1=O 28.3 nM
C[C@@H]1CN([C@@H](C)COC(=O)C(C)(C)C)C(=O)c2cc(NC(=O)Nc3ccccc3)ccc2O[C@@H](C)CCCCO[C@H]1CN(C)S(=O)(=O)c1ccc(F)cc1 50.4 nM
C=CCOC(=O)N(C)C[C@@H]1OCCCC[C@H](C)Oc2ccc(NC(=O)Nc3ccccc3)cc2C(=O)N([C@@H](C)CO)C[C@H]1C 1260 nM
C[C@@H]1CN(CCO)C(=O)c2cc(NC(=O)Nc3ccccc3)ccc2O[C@@H](C)CCCCO[C@H]1CN(C)S(=O)(=O)c1ccc(F)cc1 2520 nM
Cc1noc(C)c1NC(=O)Nc1ccc2c(c1)C(=O)N(C(C)C)C[C@@H](C)[C@H](CN(C)S(=O)(=O)c1ccc(F)cc1)OCCCC[C@H](C)O2 179 nM and 2.52 µM
C[C@@H]1CN([C@@H](C)CO)C(=O)c2cc(NC(=O)Nc3ccccc3)ccc2O[C@@H](C)CCCCO[C@H]1CN(C)S(=O)(=O)c1cccc(F)c1 50.4 nM
CC(C)N1C[C@@H](C)[C@H](CN(C)S(=O)(=O)c2ccc(F)cc2)OCCCC[C@H](C)Oc2ccc(NC(=O)Nc3ccccc3)cc2C1=O 56.5 nM
C[C@@H]1CN([C@@H](C)CO)C(=O)c2cc(N)ccc2O[C@@H](C)CCCCO[C@H]1CN(C)S(=O)(=O)c1ccc(F)cc1 711 nM
C[C@@H]1CCCCO[C@@H](CN(C)Cc2ccc(F)cc2)[C@H](C)CN([C@@H](C)CO)C(=O)c2cc(NC(=O)Nc3ccccc3)ccc2O1 6340 nM
C[C@@H]1CN([C@@H](C)CO[Si](C)(C)C(C)(C)C)C(=O)c2cc(NC(=O)Nc3ccccc3)ccc2O[C@@H](C)CCCCO[C@H]1CN(C)S(=O)(=O)c1ccc(F)cc1 5 nM
COc1ccc(COCCN2C[C@@H](C)[C@H](CN(C)S(=O)(=O)c3ccc(F)cc3)OCCCC[C@H](C)Oc3ccc(NC(=O)Nc4ccccc4)cc3C2=O)cc1 252 nM
COCCOCOC[C@H](C)N1C[C@@H](C)[C@H](CN(C)S(=O)(=O)c2ccc(F)cc2)OCCCC[C@H](C)Oc2ccc(NC(=O)Nc3ccccc3)cc2C1=O 35.7 nM
C[C@@H]1CN([C@@H](C)COC(C)(C)C)C(=O)c2cc(NC(=O)Nc3ccccc3)ccc2O[C@@H](C)CCCCO[C@H]1CN(C)S(=O)(=O)c1ccc(F)cc1 3.6 nM
C=CCOC(=O)N(C)C[C@@H]1OCCCC[C@H](C)Oc2ccc(NC(=O)Nc3ccccc3)cc2C(=O)N([C@H](C)COC(=O)c2ccccc2)C[C@H]1C 896 nM
C[C@@H]1CN([C@@H](C)CO)C(=O)c2cc(NC(=O)Nc3ccccc3)ccc2O[C@@H](C)CCCCO[C@H]1CN(C)S(=O)(=O)c1ccc(C(F)(F)F)cc1 1130 nM
C[C@@H]1CN([C@@H](C)CO)C(=O)c2cc(NC(=O)Nc3ccccc3)ccc2O[C@@H](C)CCCCO[C@H]1CN(C)Cc1ccc(C(F)(F)F)cc1 1590 nM
C[C@@H]1CN([C@@H](C)CN=[N+]=[N-])C(=O)c2cc(NC(=O)Nc3ccccc3)ccc2O[C@@H](C)CCCCO[C@H]1CN(C)S(=O)(=O)c1ccc(F)cc1 56.5 nM
CC(C)NC(=O)Nc1ccc2c(c1)C(=O)N([C@@H](C)CO)C[C@@H](C)[C@H](CN(C)S(=O)(=O)c1ccc(F)cc1)OCCCC[C@H](C)O2 1790 nM
C[C@@H]1CN([C@@H](C)COC(=O)c2ccccc2)C(=O)c2cc(NC(=O)Nc3ccccc3)ccc2O[C@@H](C)CCCCO[C@H]1CN(C)C(=O)OC(C)(C)C 798 nM
COc1ccc(COC[C@H](C)N2C[C@@H](C)[C@H](CN(C)Cc3ccc(OC)cc3)OCCCC[C@H](C)Oc3ccc(NC(=O)Nc4ccccc4)cc3C2=O)cc1 798 nM
C[C@@H]1CN([C@@H](C)CO)C(=O)c2cc(NC(=O)Nc3ccccc3)ccc2O[C@@H](C)C/C=C/CO[C@H]1CN(C)S(=O)(=O)c1ccc(F)cc1 565 nM
C[C@@H]1CN([C@H](C)CO[Si](C)(C)C(C)(C)C)C(=O)c2cc(NC(=O)Nc3ccccc3)ccc2O[C@@H](C)CCCCO[C@H]1CN(C)S(=O)(=O)c1ccc(F)cc1 565 nM
C[C@@H]1CN([C@@H](C)CO)C(=O)c2cc(NC(=O)Nc3ccccc3)ccc2O[C@@H](C)C/C=C\CO[C@H]1CN(C)S(=O)(=O)c1ccc(F)cc1 1260 nM
C[C@@H]1CN([C@@H](C)COC(=O)c2ccccc2)C(=O)c2cc(NC(=O)Nc3ccccc3)ccc2O[C@@H](C)CCCCO[C@H]1CN(C)S(=O)(=O)c1ccc(F)cc1 179 nM
Cc1noc(C)c1NC(=O)Nc1ccc2c(c1)C(=O)N([C@@H](C)CO)C[C@@H](C)[C@H](CN(C)S(=O)(=O)c1ccc(F)cc1)OCCCC[C@H](C)O2 634 nM
C[C@@H]1CN([C@@H](C)CO)C(=O)c2cc(NC(=O)Nc3ccccc3)ccc2O[C@@H](C)CCCCO[C@H]1CN(C)S(=O)(=O)c1cccnc1 4490 nM
C[C@@H]1CN(CCO[Si](C)(C)C(C)(C)C)C(=O)c2cc(NC(=O)Nc3ccccc3)ccc2O[C@@H](C)CCCCO[C@H]1CN(C)S(=O)(=O)c1ccc(F)cc1 225 nM
